# Experimental data reported in PubChem BioAssay (NCATS).
# Inconclusive results are not listed. Unmarked numbers belong to inactive results. Calls of active or inactive are those of the source. The call rests on the fitted dose curve; in most records, active means well fitted inhibition curve with a large enough effect; inconclusive means small, poorly fitted or top-dose-only effect; inactive means flat fitted curve, though single readings scatter.
# Target: Calcium and integrin-binding protein 1 (Homo sapiens) (UniProt Q99828)
# Assay: Primary qHTS for Identification of Calcium Integrin Binding Protein 1 (CIB1) Competitor (AID 1508620);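 on activity change, negative = inhibition: GST tagged CIB1 binding a fluorescein labelled alphaIIb integrin peptide tracer; top concentration of the series differs between compounds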
# Conditions: CIB1-GST / FITC-alphaIIb peptide fluorescence polarization; series mostly up to 114 µM; activity change, negative = inhibition: at the top concentration
# Method in brief: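 Fluorescence polarization competition: CIB1-GST (1 uM final) preincubated with compound 15 min at room temperature, then FITC-labeled alphaIIb peptide (100 nM final) added for another 15 min. Polarization read at Ex 480/Em 540.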
# On the % scale 0 is the no-effect control and ±100 the full control effect; potency means the concentration at half of the fitted maximal effect.
# Sequence of Calcium and integrin-binding protein 1 (Homo sapiens) (Q99828 whole entry, looked up): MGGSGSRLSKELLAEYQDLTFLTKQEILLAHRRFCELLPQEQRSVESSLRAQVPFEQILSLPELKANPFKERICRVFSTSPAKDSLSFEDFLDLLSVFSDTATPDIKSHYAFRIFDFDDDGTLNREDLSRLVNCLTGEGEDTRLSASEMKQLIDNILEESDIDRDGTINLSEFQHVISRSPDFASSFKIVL
SMILES,"activity change, negative = inhibition",Potency
O=C1CCCC2=C1C(c1[nH]ncc1Cl)NC(=NCc1ccncc1)N2 (configuration not stated),-4.89%,
N#Cc1ccc(Nc2ncc(-c3cccc4ccccc34)o2)cc1,4.27%,
CC(Nc1ncnc2ccc(-c3ccc4c(c3)OCO4)cc12)c1ccco1 (configuration not stated),-0.794%,
COc1ccc(N2C[C@]34C=C[C@H](O3)C(C(=O)O)C4C2=O)cc1 (some centres not stated),-3.16%,
O=C1CCCC2=C1C(c1[nH]ncc1Cl)NC(=S)N2 (configuration not stated),-4.97%,
Cc1cc(-c2nnc3n2CCCCC3)c(C)n1-c1ccc([N+](=O)[O-])cc1,-8.18%,
N#Cc1ccc(-c2ccc(-c3nc4ccccc4c(=O)[nH]3)o2)cc1,1.75%,
Brc1cnc2nc(SCc3cccnc3)[nH]c2c1,-2.06%,
O=c1c2ccc(F)cc2nc2sc(Nc3ccc4c(c3)CCC4)nn12,7.1%,
O=C(Nc1ccc(Cl)c(S(=O)(=O)N2CCOCC2)c1)c1ccc(S(=O)(=O)N2CCOCC2)cc1,1.09%,
Cc1ccc(-c2ccc(=O)n(CC(=O)N(C)C(C)c3cccs3)n2)cc1 (configuration not stated),-7.22%,
FC(F)(F)c1ccc(CSc2nc3ncc(Br)cc3[nH]2)cc1,5.35%,
COc1cccc(C2=Nn3c(nnc3-c3cc(OC)ccc3OC)SC2)c1,-5.74%,
CC(=O)Nc1sc2c(c1-c1nc3ccccc3o1)CCN(C(C)C)C2,,50.1 µM (active)
CC1=C(C(=O)Nc2ccc(Cl)cc2)C(c2ccccc2Br)N=C(Nc2nc3ccccc3o2)N1 (configuration not stated),0.736%,
C#CCOc1ccc(-c2nnc3n2N=C(c2ccc(OC)c(OCC(C)=O)c2)CS3)cc1,17.2%,
O=C1c2ccccc2NC(c2ccc(-c3cccc(Cl)c3)o2)N1O (configuration not stated),-13.2%,
